Assay results taken from PubChem BioAssay AID540332 (The Scripps Research Institute Molecular Screening Center, 2011).
Values without a mark were called inactive. How the calls were made is not given here.

Tested on: Imidazoline I2
Experiment: selectivity profile across receptors and CYP450s – biochemical, Ricerca HitProfilingScreen, CYP450, set 2, selectivity assay for S1P4 agonist project, profiling panel (AID 540332)
Conditions: Central; at 30 µM; hits give high values

COCCN=C1S/C(=C\c2cc(C)n(-c3ccc(F)cc3F)c2C)C(=O)N1C gave an inhibition of 2%.
